The results in this text go back to PubChem BioAssay (NCI).

Holding throughout (test): NCI-60 one-dose screen, 48 h (100 = growth as untreated, 0 = no growth, -100 = all killed)
Common to all, as to settings: 10 µM unless noted

Assay [1] has as its system NCI-H23 lung.
Assay [2] relates to NCI-H226 lung.
Assay [3] relates to NCI-H322M lung.
The subject of assay [4] is HOP-62 NSCLC.
For assay [5], the system named is NCI-H460 lung.
The test system of assay [6] is HOP-92 NSCLC.
Assay [7] relates to NCI-H522 lung.
Assay [8] concerns A549/ATCC NSCLC.
Assay [9] deals with 786-0 renal.
For assay [10], the system named is COLO 205 colon.
Assay [11] relates to DU-145 prostate.
Assay [12] relates to K-562 leukemia.
The test system of assay [13] is MALME-3M melanoma.
Assay [14] concerns MDA-MB-231 breast.
The subject of assay [15] is RXF 393 renal.
Assay [16] has as its system SF-268 CNS.
Assay [17] has as its system SF-295 CNS.
Assay [18] has as its system SF-539 CNS.
The subject of assay [19] is UACC-257 melanoma.
Assay [20] concerns M14 melanoma.

Structures are written as SMILES. This is part of a sample that, as a whole, favours compounds with a hit. Of some 83,000 tested, about 20% had one in any assay.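 Compound tested at a single concentration for 48 hours in 96-well plates; a percent growth value below 10 was scored as active.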 Values without a mark were called inactive. The source made the active and inactive calls.

As to `Cc1nc(N)sc1-c1ccnc(Nc2ccc(N3CCOCC3)cc2)n1`, the growth in assay [1] was 43.1%; in assay [2], 35.6%; in assay [3], 51.4%; in assay [4], 11.4%; in assay [5] it was 15.9%; in [6], 34.9%. In addition, the growth in assay [7] was 11.6%; in assay [8], 21.9%; in [9], 34.5%; in assay [10] it was 1.1% (active); in [11], 33.2%; in assay [12], 59.1%. For the same compound, the growth in assay [13] is 47.8%; in assay [14] it was 29.5%; in [15], 18.3%; in assay [16] it was 28.5%; in assay [17], 25.3%; in [18], 25.6%. In addition, the growth in assay [19] was 71.9%; in assay [20] it was 36.8%.
Turning to `COc1ccc(C(=O)c2cc(OC)c(OC)c(OC)c2)cc1/C=C/C(=O)c1ccc(F)cc1`, the growth in [1] was 79.7%; in assay [2], 90.4%; in assay [3], 85.5%; in assay [4], 95.5%; in assay [5] it was 92.9%; in assay [6], 69.2%. Further, the growth in assay [7] is 18.5%; in assay [8] it was 90.7%; in [9], 77.4%; in [10] it was 79.3%; in [11] it was 85.5%; in [12] it was 9.61% (active). Besides, the growth is 65.6% in assay [13]; 68.4% in assay [14]; 88.3% in assay [15]; 77% in assay [16]; 84.3% in assay [17]; 51.8% in assay [18]. The figures for the growth in assay [19] and in assay [20] were 86.6% and 72.5%, respectively.
With `COc1ccc(Nc2ncccc2NC(=O)c2cn(Cc3cccc(Oc4ccccc4)c3)nn2)cc1`, the growth was 91.8% in assay [1]; 93.8% in assay [2]; 82.9% in [3]; 106% in assay [4]; 96.5% in assay [5]; 99.6% in assay [6]. The growth in assay [7] is 77.8%; in [8] it was 80.2%; in assay [9], 102%; in assay [10], 102%; in assay [11], 93.4%; in assay [12] it was 73.8%. For the same compound, the growth was 85.8% in [13]; 87.1% in assay [14]; 79.6% in assay [15]; 82.3% in assay [16]; 92.8% in [17]; 95.1% in [18]. For the same compound, the values for the growth in assay [19] and in assay [20] were 93% and 95.9%, respectively.
On to `COc1cc2ncnc(Nc3ccc(O)cc3)c2cc1OC`, for which the growth is 104% in assay [1]; 95.2% in [2]; 12.4% in assay [3]; 86.5% in assay [4]; 103% in assay [5]; 78% in assay [6]. Moreover, the growth in assay [7] is 11%; in [8] it was 45.8%; in assay [9], 83.4%; in assay [10] it was 115%; in assay [11] it was 61.3%; in assay [12], 73%. Further, the growth in [13] was 102%; in assay [14] it was 88.8%; in [15], 82.3%; in assay [16], 86.6%; in [17] it was 98.8%; in assay [18], 73.4%. Further, the growth in assay [19] is 63.7%; in assay [20], 79.7%.
For the compound `Cc1cc(C2(c3ccc(O)c(C)c3)OS(=O)(=O)c3ccccc32)ccc1O`, the growth was 101% in assay [1]; 97.9% in [2]; 103% in assay [3]; 107% in [4]; 103% in assay [5]; 78.6% in assay [6]. The growth in assay [7] is 115%; in [8] it was 101%; in assay [9], 112%; in assay [10], 96.3%; in [11], 122%; in assay [12], 104%. The growth in assay [13] is 91.7%; in assay [14], 102%; in assay [15] it was 98.5%; in [16], 112%; in [17], 105%; in [18], 99%. In addition, the growth was 100% in assay [19] and 99.9% in assay [20].
Turning to `Cc1ccc(Nc2nccc(N(C)c3ccc4c(C)n(C)nc4c3)n2)cc1S(N)(=O)=O`, the growth is 15.6% in assay [1]; 27.5% in assay [2]; 7.5% (active) in [3]; 12.4% in assay [4]; 21.5% in assay [5]; -56.2% (active) in assay [6]. Besides, the growth was 10.7% in assay [7]; 5.92% (active) in [8]; 35.7% in assay [9]; -10.3% (active) in [10]; 39.4% in assay [11]; 7.01% (active) in assay [12]. For the same compound, the growth in assay [13] was 2.35% (active); in [14], -2.02% (active); in [15], -37.5% (active); in [16], 45.4%; in assay [17], 31.1%; in assay [18], -45.2% (active). The growth in assay [19] is -6.96% (active); in assay [20] it was -3.62% (active).
In the case of `CCOc1cccc(/C=N/NC(=O)c2ccccc2Nc2ccnc(C(F)(F)F)c2)c1O`, the growth in assay [1] is 21.6%; in assay [2], -15.2% (active); in assay [3], 22.2%; in assay [4], -7.4% (active); in [5] it was -8.7% (active); in [6], 25.2%. Moreover, the growth in assay [7] was 16.6%; in assay [8], 15%; in [9] it was 3.64% (active); in assay [10], 9.3% (active); in assay [11] it was 26.2%; in assay [12], 15.5%. Moreover, the growth in assay [13] was 18.1%; in assay [14], 47%; in assay [15] it was 23.9%; in assay [16] it was 13%; in assay [17], 17.7%; in [18] it was 0.222% (active). Also, the growth was 10.2% in assay [19] and -29.2% (active) in assay [20].
